High-throughput results deposited in PubChem BioAssay by several laboratories.
This is one part of a sample in which hits are shown more often than they occur.
GALR2 agonist: GALR2 (human) receptor agonism. O43603. GALR2-expressing cells, agonist activation read-out. activation, % (test concentration not listed). 140,000 tested, 0.48% active. AID 803; in the data active = activation above about 5%, passing the limit was not always enough;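 note: 0% = vehicle buffer wells and 100% = reference agonist at full effect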
Target sequence (O43603 whole entry, looked up): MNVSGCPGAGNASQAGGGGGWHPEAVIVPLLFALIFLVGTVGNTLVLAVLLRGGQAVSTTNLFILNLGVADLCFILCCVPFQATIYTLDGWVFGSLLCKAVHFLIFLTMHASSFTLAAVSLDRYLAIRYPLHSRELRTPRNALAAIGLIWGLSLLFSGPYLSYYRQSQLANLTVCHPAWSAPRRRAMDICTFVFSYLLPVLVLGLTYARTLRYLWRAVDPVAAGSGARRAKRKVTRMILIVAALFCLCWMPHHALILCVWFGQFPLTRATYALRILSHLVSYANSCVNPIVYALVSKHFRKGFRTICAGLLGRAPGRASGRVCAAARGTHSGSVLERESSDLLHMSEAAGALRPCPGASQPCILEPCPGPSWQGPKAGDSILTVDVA
PostGolgi yeast: growth inhibition of a yeast mutant, post-Golgi transport screen | post-Golgi transport phenotypic cell assay | inhibition, % at 10 µM | AID 739 | 98,000 tested, 0.9% active;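 note: yeast cells grown in 1536-well plates; yeast grown about 18 h at 30C before absorbance read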
PostGolgi ctrl: growth of the yeast control strain, post-Golgi counter-screen | efflux-deficient yeast background strain, growth absorbance A615, 16 h | AID 738 | inhibition, % at 10 µM | 98,000 tested, 5% active
S1P2 antag: antagonists of human S1P2 receptor; O95136; cell-based S1P2 antagonist assay, inhibition at 5 uM; inhibition, % at 5 µM; 97,000 tested, 0.21% active; AID 736; in the data active = inhibition above about 45%;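 note: CRE beta-lactamase reporter cells expressing human S1P2 stimulated with S1P; 0% = agonist at EC80 alone and 100% = agonist plus reference antagonist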
S1P2 ag: S1P2 (human) receptor agonism. AID 729. O95136. 97,000 tested, 0.46% active. activation, % at 4.5 µM. S1P2-expressing cell line, agonist reporter read-out; in the data active = activation above about 16%;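 note: 0% = vehicle low control and 100% = maximal reference agonist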
GALR2 antag: blocks the human galanin receptor 2 | O43603 | GALR2-expressing cells, antagonist mode | inhibition, % at 4 µM | 140,000 tested, 0.39% active; in the data active = inhibition above about 27%;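 note: cells stimulated with galanin 1-16 at roughly its EC80; 0% = agonist challenge control and 100% = basal control without agonist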
Active calls of the source: *; . = not tested or not shown. Cut-off read from the data, not from the text of the source, unless noted: active = inhibition above about 30%; inactive = the rest.

SMILES	GALR2 agonist	PostGolgi yeast	PostGolgi ctrl	S1P2 antag	S1P2 ag	GALR2 antag
CCOC(=O)N/N=C(\C)c1ccc(C)c([N+](=O)[O-])c1	-1	.	.	.	.	6
O=S(=O)(Nc1ccccc1)c1ccc(Oc2ncc(C(F)(F)F)cc2Cl)cc1	0	12	59*	7	-2	5
CCCCC(c1nnnn1CC1CCCO1)N1CCN(c2nc3ccccc3s2)CC1 (configuration not stated)	-3	-10	8	-12	-3	-8
COc1ccc(CC(=O)NC(=S)Nc2ccc(S(N)(=O)=O)cc2)cc1	-2	.	.	.	.	-3
O=C(N/N=C/c1ccc(-c2ccccc2[N+](=O)[O-])o1)c1cncc(Br)c1	-1	.	.	.	.	20
c1cc2ccc3ccc(-n4cnnn4)c4ccc(c1)c2c34	-2	-7	30*	-20	0	0
CC(=O)N1N=C(N)SC1c1cccc([N+](=O)[O-])c1 (configuration not stated)	-1	.	.	.	.	-6
Cn1cnnc1SCc1ccc(C(=O)N=Nc2c(O)n(C)c3ccccc23)cc1	-2	.	.	.	.	5
CC(C)Cn1c(CN(C)Cc2ccccc2)nc2c1c(=O)n(C)c(=O)n2C	-1	1	5	-5	-5	-5
C/C=C/Cn1c(SCc2ccc(Cl)cc2)nc2c1c(=O)[nH]c(=O)n2C	1	8	43*	-20	0	-6
COC(=O)C(C)(C)ONC(=O)Nc1ccc(C)cc1	-2	.	.	.	.	0
Cc1nn(Cc2c(F)cccc2Cl)c(C)c1NC(=O)C1CC1	-1	.	.	.	.	6
NC(=S)N/N=C\c1ccc(-c2cccc(Cl)c2Cl)o1	-2	9	48*	-9	-5	1
Cc1ccc(CSCCNS(=O)(=O)c2ccc(C)cc2)cc1	-2	.	.	.	.	7
O=c1cc2c(nn1Cc1ccccc1Cl)-c1ccccc1CC2	1	14	43*	-37	-3	-9
O=C(Nc1cccc(F)c1)N1CC=C(c2ccc(Cl)cc2)CC1	0	22	41*	-4	-3	-10
Cc1ccc(S(=O)(=O)CCC(=O)N2CCc3ccccc32)cc1	-1	-11	10	-8	42*	-7
COc1ccc(F)cc1S(=O)(=O)N1CCN(Cc2ccc3c(c2)OCO3)CC1	-2	2	24	3	-5	0
Cc1cc(C)cc(NS(=O)(=O)c2cnc(Cl)c(Cl)c2)c1	-1	2	43*	5	-3	4
Cc1cc2c(=O)n(CC(=O)N3CCN(c4ccc(F)cc4)CC3)cnc2s1	0	18	-2	16	31*	-12
OC(CN1c2ccccc2Sc2ccccc21)Cn1nnc2ccccc21 (configuration not stated)	-2	10	47*	14	-7	2
Cc1ccc(Cn2c(Cc3ccccc3)nc3ccccc32)cc1	-4	2	32*	1	-4	-3
Cc1nn(-c2ccccc2)c(C)c1/C=N/NC(=O)c1cc(-c2ccc(Br)s2)[nH]n1	-2	6	64*	5	-3	14
CCOC(=O)c1sc2ccc(S(=O)(=O)N3CCCCC3)cc2c1N	1	0	42*	7	-6	-15
COc1cc(/C=C/C(=O)c2ccc(Cl)s2)cc(OC)c1O	-1	20	45*	-6	-4	18
SMILES	GALR2 agonist	PostGolgi yeast	PostGolgi ctrl	S1P2 antag	S1P2 ag	GALR2 antag
COCC(C)n1c(C)cc(C(=O)COC(=O)c2nc3nc(C)cc(C)n3n2)c1C (configuration not stated)	-3	8	33*	22	-5	-11
CCCCNC(=O)Nc1ccc(Br)cn1	-1	0	11	.	.	8
Cc1cccc(N2CN(Cc3ccco3)CNC2=S)c1	-1	.	.	.	.	-5
CCn1c2ccccc2c2nnc(SCC(N)=O)nc21	-2	1	10	-11	-3	-2
COc1ccc(-c2cc(-c3ccccc3)c(C#N)c(S(C)(=O)=O)n2)cc1	-2	4	51*	10	6	-1
O=C(Nc1ccccc1)c1cccc(S(=O)(=O)Oc2ccc([N+](=O)[O-])cc2)c1	0	.	.	.	.	-10
O=S(=O)(Cc1ccccc1Cl)N1CCN(Cc2ccc3c(c2)OCO3)CC1	-1	89*	35*	17	-9	-19
CCn1ncc(/C=N/NC(=O)c2ccc3c(c2)OCO3)c1C	-1	3	33*	-6	-1	4
CCC(=O)N1CCc2cc(Br)cc(S(=O)(=O)N3CCCCCC3)c21	0	8	36*	-7	-2	-16
CCCCNC(=O)Nc1ccccn1	-1	4	33*	8	-4	5
Cc1ccc(-n2c(Cc3cccn3C)nnc2SCC(=O)Nc2ccc3c(c2)OCO3)cc1	0	0	7	12	-2	-4
COc1ccccc1C1CN(c2ccccc2)N=C1c1cccs1 (configuration not stated)	61*	11	7	-32	33*	-2
c1ccc2c(c1)c1ccccc1n1c(-c3ccc4c(c3)OCO4)nnc21	-2	16	43*	-20	4	9
CCc1nc(SCC(=O)N2c3ccccc3CC2C)c2c(C)c(C)sc2n1 (configuration not stated)	6	1	33*	-22	0	-7
COc1ccc(OC)c(CNn2c(-c3cccc(C)c3)nc3ccccc3c2=O)c1	-1	-1	28	-1	1	-16
C(=N\Nc1nc2ccccc2s1)/c1cccs1	-5	-7	31*	-8	-9	23
Cc1cc(C)nc(SCNC(=O)c2ccc(F)cc2)n1	0	32*	13	-5	-2	6
CCN1C(=O)N/C(=C/c2ccc(C)o2)C1=O	-2	.	.	.	.	-2
CCN(CC)S(=O)(=O)c1cnccc1N1CCN(c2cccc(Cl)c2)CC1	0	.	.	.	.	-2
Oc1ccc(Br)cc1-c1nc2cnccn2c1NC1CCCCC1	-2	29	86*	-14	-7	0
Clc1ccccc1-c1nnc2sc(-c3ccccn3)nn12	0	.	.	-31	-3	-7
COCc1nc2ccccc2n1Cc1ccccc1	2	2	11	-36	-1	-13
CCN(CC)C(=O)c1c(Cl)nc(C)c([N+](=O)[O-])c1C	-2	.	.	.	.	-7
Cc1cccc(NC(=S)N2CCC(N(C)CC3CCCO3)CC2)c1C (configuration not stated)	-2	-16	32*	4	-7	3
Nc1nc(-c2ccccc2)cn1N	-1	-3	2	5	-1	-16
COCCN(CCOC)S(=O)(=O)c1ccc(OC)cc1	-2	6	-2	16	-7	9
COC(=O)c1[nH]c2cc(C)ccc2c1NC(=O)CN1CCCc2ccccc21	-1	0	16	17	-4	-7
CCCCS(=O)(=O)C(=C1Nc2ccccc2N1)S(=O)(=O)CCCC	-1	12	30*	0	-3	6
